Assay results published in PubChem BioAssay AID1159580 (chemical genetic matrix, 2015).
Out of some 5,500 compounds screened, about 2,000 (36%) were called active. Not shown: some 18% with an inconclusive outcome. Rule as the data show it: active = normalized growth mostly below about 0.91 (no sharp cut-off); inconclusive = no clear call, values can overlap the other calls; inactive = mostly above about 0.92. The list shows a part of the results.

Test: chemical genetic growth profiling, strain panel (AID 1159580);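 also: tested at 20 µM; growth read once vehicle control cultures reached saturation at 30 °C; 1 = growth at the plate median or of vehicle wells; lower values mean less growth of the strain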
Conditions: S. cerevisiae deletion strains, growth OD
[1] = locus YHR030C, strain SLT2, stronger effect = lower value

Measured: normalized growth

C[C@H]1O[C@H](O[C@H]2[C@H](O)[C@@H](O)[C@@H](O[C@H]3[C@H](O)[C@@H](O)C(O)O[C@@H]3CO)O[C@@H]2CO)[C@H](O)[C@@H](O)[C@@H]1N[C@H]1C=C(CO)[C@@H](O)[C@H](O)[C@H]1O (stereo not given in full)
inactive: locus YAL021C, strain ccr4, stronger effect = lower value 0.999 | locus YAL026C, strain drs2, stronger effect = lower value 1.03 | locus YAL030W, strain snc1, stronger effect = lower value 0.993 | locus YBL061C, strain skt5, stronger effect = lower value 0.984 | locus YBR009C, strain hhf1, stronger effect = lower value 1.01 | locus YBR023C, strain chs3, stronger effect = lower value 1.01 | locus YBR171W, strain sec66, stronger effect = lower value 0.979 | locus YBR231C, strain swc5, stronger effect = lower value 0.982 | locus YBR279W, strain paf1, stronger effect = lower value 1.01 | locus YCL011C, strain gbp2, stronger effect = lower value 1.03 | locus YCL016C, strain dcc1, stronger effect = lower value 1.02 | locus YCL069W, strain vba3, stronger effect = lower value 1 | locus YCR088W, strain abp1, stronger effect = lower value 0.991 | locus YDL005C, strain med2, stronger effect = lower value 1 | locus YDL040C, strain nat1, stronger effect = lower value 0.99 | locus YDR001C, strain nth1, stronger effect = lower value 0.995 | locus YDR069C, strain doa4, stronger effect = lower value 0.985 | locus YDR137W, strain rgp1, stronger effect = lower value 0.998 | locus YDR159W, strain sac3, stronger effect = lower value 0.981 | locus YDR195W, strain ref2 0.936 | locus YDR297W, strain sur2, stronger effect = lower value 0.988 | locus YDR334W, strain swr1, stronger effect = lower value 0.983 | locus YDR335W, strain msn5, stronger effect = lower value 0.974 | locus YDR392W, strain spt3, stronger effect = lower value 1.04 | locus YEL003W, strain gim4, stronger effect = lower value 0.974 | locus YEL037C, strain rad23, stronger effect = lower value 0.988 | locus YEL061C, strain CIN8 (second series), stronger effect = lower value 0.994 | locus YER015W, strain faa2, stronger effect = lower value 1.01 | locus YER016W, strain bim1, stronger effect = lower value 1 | locus YER111C, strain swi4, stronger effect = lower value 0.984 | locus YER155C, strain BEM2 (second series), stronger effect = lower value 0.977 | locus YFR010W, strain ubp6, stronger effect = lower value 0.978 | locus YGL167C, strain pmr1, stronger effect = lower value 0.974 | locus YGL173C, strain kem1, stronger effect = lower value 0.955 | locus YGL227W, strain vid30, stronger effect = lower value 0.987 | locus YGL240W, strain doc1, stronger effect = lower value 0.964 | locus YGL253W, strain hxk2, stronger effect = lower value 0.999 | locus YHR013C, strain ard1, stronger effect = lower value 0.992 | locus YHR027C, strain rpn1, stronger effect = lower value 1.01 | [1] 0.955 | locus YHR079C, strain IRE1, stronger effect = lower value 0.959 | locus YHR142W, strain chs7, stronger effect = lower value 0.989 | locus YJL092W, strain hpr5, stronger effect = lower value 0.977 | locus YJL095W, strain BCK1 (second series), stronger effect = lower value 0.993 | locus YJL095W, strain BCK1, stronger effect = lower value 0.957 | locus YJL115W, strain asf1, stronger effect = lower value 0.974 | locus YJL129C, strain trk1, stronger effect = lower value 0.969 | locus YJL154C, strain vps35, stronger effect = lower value 0.964 | locus YJL164C, strain tpk1, stronger effect = lower value 1.01 | locus YJL166W, strain qcr8, stronger effect = lower value 0.971 | locus YJL187C, strain SWE1, stronger effect = lower value 0.999 | locus YJR066W, strain TOR1, stronger effect = lower value 0.916 | locus YKL160W, strain elf1, stronger effect = lower value 0.968 | locus YKR026C, strain gcn3, stronger effect = lower value 0.995 | locus YKR091W, strain srl3, stronger effect = lower value 0.988 | locus YLL001W, strain dnm1, stronger effect = lower value 0.945 | locus YLL026W, stronger effect = lower value 1.01 | locus YLL041C, strain sdh2, stronger effect = lower value 0.988 | locus YLR027C, strain aat2, stronger effect = lower value 0.993 | locus YLR113W, strain HOG1, stronger effect = lower value 0.933 | locus YLR221C, strain rsa3, stronger effect = lower value 1.03 | locus YLR258W, strain gsy2, stronger effect = lower value 1.01 | locus YLR262C, strain YPT6 (second series), stronger effect = lower value 0.959 | locus YLR320W, strain mms22, stronger effect = lower value 1.01 | locus YLR342W, strain FKS1, stronger effect = lower value 0.973 | locus YLR357W, strain rsc2, stronger effect = lower value 0.985 | locus YLR370C, strain arc18, stronger effect = lower value 0.993 | locus YLR384C, strain iki3, stronger effect = lower value 0.977 | locus YML120C, strain ndi1, stronger effect = lower value 0.98 | locus YMR058W, strain fet3, stronger effect = lower value 0.996 | locus YMR125W, strain sto1, stronger effect = lower value 0.996 | locus YMR129W, stronger effect = lower value 0.989 | locus YMR205C, strain PFK2, stronger effect = lower value 0.983 | locus YMR231W, strain pep5, stronger effect = lower value 0.991 | locus YNL071W, strain lat1, stronger effect = lower value 1.01 | locus YNL183C, strain NPR1, stronger effect = lower value 0.923 | locus YNL209W, strain ssb2, stronger effect = lower value 1.01 | locus YNL248C, strain rpa49, stronger effect = lower value 1.01 | locus YNL322C, strain KRE1 (second series), stronger effect = lower value 0.988 | locus YNR049C, strain mso1, stronger effect = lower value 0.987 | locus YOR001W, strain rrp6, stronger effect = lower value 0.96 | locus YOR070C, strain gyp1, stronger effect = lower value 1.01 | locus YOR080W, strain dia2, stronger effect = lower value 0.98 | locus YOR083W, strain WHI5, stronger effect = lower value 0.987 | locus YOR106W, strain vam3, stronger effect = lower value 0.979 | locus YOR231W, strain MKK1, stronger effect = lower value 0.953 | locus YOR265W, strain rbl2, stronger effect = lower value 0.992 | locus YOR270C, strain vph1, stronger effect = lower value 1 | locus YOR290C, strain snf2, stronger effect = lower value 1.01 | locus YPL051W, strain arl3, stronger effect = lower value 1 | locus YPL078C, strain atp4, stronger effect = lower value 0.948 | locus YPL106C, strain sse1, stronger effect = lower value 1.02 | locus YPL240C, strain hsp82, stronger effect = lower value 0.988 | locus YPL256C, strain CLN2, stronger effect = lower value 0.967

O=[N+]([O-])c1ccc(Oc2c(Cl)cccc2Cl)c(Cl)c1Oc1c(Cl)cccc1Cl
inactive: locus YAL013W, strain DEP1, stronger effect = lower value 0.98 | locus YBR229C, strain ROT2, stronger effect = lower value 0.981 | locus YDL101C, strain DUN1, stronger effect = lower value 0.95 | locus YDL134C, strain PPH21, stronger effect = lower value 0.993 | locus YDR150W, strain NUM1, stronger effect = lower value 0.992 | locus YEL061C, strain CIN8, stronger effect = lower value 0.998 | locus YGR078C, strain PAC10, stronger effect = lower value 0.984 | [1] 0.956 | locus YHR087W, strain rtc3, stronger effect = lower value 1.04 | locus YJR043C, strain POL32, stronger effect = lower value 0.961 | locus YJR075W, strain HOC1, stronger effect = lower value 1.04 | locus YLR039C, strain RIC1, stronger effect = lower value 0.902 | locus YLR058C, strain SHM2 (second series), stronger effect = lower value 0.991 | locus YLR085C, strain ARP6, stronger effect = lower value 0.976 | locus YLR262C, strain YPT6, stronger effect = lower value 0.949 | locus YML094W, strain GIM5, stronger effect = lower value 1.01 | locus YMR219W, strain ESC1, stronger effect = lower value 1 | locus YMR263W, strain SAP30, stronger effect = lower value 1.01 | locus YMR307W, strain GAS1, stronger effect = lower value 1.02 | locus YNL153C, strain GIM3, stronger effect = lower value 0.986 | locus YNL298W, strain CLA4 (second series), stronger effect = lower value 0.953 | locus YNL322C, strain KRE1, stronger effect = lower value 0.987 | locus YNR030W, strain Alg12, stronger effect = lower value 0.969 | locus YPL055C, strain LGE1, stronger effect = lower value 1 | locus YPL241C, strain CIN2, stronger effect = lower value 0.961 | locus YPR135W, strain CTF4, stronger effect = lower value 0.901
